Measurements published in PubChem BioAssay (NCATS).
Inconclusive results are not listed. The source made the active and inactive calls. Calls come from the whole dose curve; as a rule, active = well fitted curve in the direction sought with a large enough effect; inconclusive = small, poorly fitted or top-dose-only effect, or another doubt; inactive = no such curve, though single readings can be large; an effect the other way counts as inactive or inconclusive.

assay: qHTS Assay for Identifying Gametocytocidal Compounds (AID 743244);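 for max response: actives lower the fluorescent signal which means gametocytes are killed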; conditions: P. falciparum 3D7 stage III-V gametocytes, alamarBlue, 72 h; max response: active compounds read low
Procedure, shortened: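 Late gametocytes (III–V), P. falciparum 3D7; 72 h drug, then 24 h alamarBlue; resazurin reduction read by fluorescence.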
% is set by controls: 0 for no effect and ±100 for the full control effect; potency is the fitted concentration of half-maximal effect.

| SMILES | max response | Potency |
| --- | --- | --- |
| CCC(=O)O[C@](Cc1ccccc1)(c1ccccc1)[C@H](C)CN(C)C | 0.382% (inactive) | – |
| Cc1nnc2n1-c1sc(Br)cc1C(c1ccccc1Cl)=NC2 | 6.14% (inactive) | – |
| CN1CCN=C(c2ccccc2)c2cc(Cl)ccc21 | 0.139% (inactive) | – |
| O.O.O.O=C([O-])C(O)C(O)C(=O)[O-].O=C([O-])C(O)C(O)C(=O)[O-].[K+].[K+].[Sb].[Sb] (centres undefined) | – | 0.708 µM (active) |
| CCc1cc(OC)c(C[C@@H](C)N)cc1OC | 0.694% (inactive) | – |
| CC(C)=CCN1CC[C@]2(C)c3cc(O)ccc3C[C@H]1[C@H]2C | 2.13% (inactive) | – |

assay: P-glycoprotein substrates identified in KB-8-5-11 adenocarcinoma cell line, qHTS therapeutic library screen (AID 1346987); conditions: KB-8-5-11 (P-gp overexpressing) viability, CellTiter-Glo, 72 h; series mostly up to 44.5 µM; activity change, negative = cytotoxicity: at the top concentration; outcome: at the top concentration; note: nearly all actives have a fitted effect of over 65% in size
Procedure, shortened: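 Human cervical adenocarcinoma KB-8-5-11 cells, selected in colchicine to over-express P-gp and assayed without it, were exposed for 72 h to titrated compounds. An ATP-based luminescent viability signal gave AC50.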

| SMILES | activity change, negative = cytotoxicity | Potency |
| --- | --- | --- |
| CN1CCN=C(c2ccccc2)c2cc(Cl)ccc21 | -5.44% (inactive) | – |
| O.O.O.O=C([O-])C(O)C(O)C(=O)[O-].O=C([O-])C(O)C(O)C(=O)[O-].[K+].[K+].[Sb].[Sb] (centres undefined) | – | 8.2 µM (active) |
| CCc1cc(OC)c(C[C@@H](C)N)cc1OC | -20.3% [at 93.4 µM] (inactive) | – |
